# Sampled rows, rich in hits. Any-hit rate of the full collection: about 17%.
# TDP1 cell noCPT: qHTS for Inhibitors of human tyrosyl-DNA phosphodiesterase 1 (TDP1): qHTS in cells in absence of CPT; DT40 Tdp1-/- hTDP1 cells, no CPT, ATP luminescence, 48 h; Potency, µM (doses to about 46.2 µM), for the others: at the highest dose activity change, negative = growth inhibition, usual class: inhibitors; actives 15% (n = 420,000); AID 686978, 2013; note: % is set by controls: 0 for no effect and ±100 for the full control effect; nearly all actives have a fitted effect of over 55% in size
#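 Growth kinetics read by CellTiter-Glo luminescence after ≥48 hr at 37 °C. Cells: DT40 Tdp1-/- stably carrying human TDP1, 400 per well, compound exposure in the absence of CPT (DMSO vehicle).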
# TDP1 block: TDP1 (human) enzyme inhibition | AID 485290 | Q9NUW8 | actives 0.28% (n = 350,000) | Potency, µM (titrated, usually from 130 µM), without a hit: at the highest dose activity change, negative = inhibition, hits mostly inhibitors | recombinant TDP1, AlphaScreen DNA substrate cleavage; note: % is set by controls: 0 for no effect and ±100 for the full control effect; nearly all actives have a fitted effect of over 40% in size
#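 Signal: AlphaScreen proximity between streptavidin donor and anti-FITC acceptor beads on intact substrate. Reaction: Tdp1 1 nM, substrate 15 nM final, 5 min RT after 15 min compound preincubation.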
# DT40 TDP1 CPT: DT40-hTDP1 cell growth loss with CPT. AID 686979. chicken DT40 Tdp1-/-;hTDP1 cells + 20 nM CPT, ATP luminescence, 48 h. actives 12% (n = 420,000). Potency, µM (highest dose often 46.2 µM), for the others: at the top dose activity change, negative = growth inhibition, actives largely listed as inhibitors; note: % is set by controls: 0 for no effect and ±100 for the full control effect; nearly all actives have a fitted effect of over 55% in size
#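 Chicken DT40 Tdp1-/- cells stably complemented with human TDP1 were seeded at 400 cells/well in medium containing 20 nM camptothecin, exposed to pin-transferred compounds, and grown at 37 °C for at least 48 hr. Viability was read as ATP luminescence.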
# ClpP mod: qHTS Assay for Activators of ClpP; purified B. subtilis ClpP, FRET peptide cleavage, 20 min; actives 1.9% (n = 340,000); Potency, µM (highest dose often 57.5 µM), for the others: top-dose activity change, negative = active; AID 651965, 2013; active = well fitted falling curve with a large enough effect; inconclusive = small, poorly fitted or top-dose-only effect; inactive = no such curve, though single readings can be large or run the other way; note: the source files actives as falling curves though it sought activators and does not explain the sign; nearly all actives have a fitted effect of over 65% in size
#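 Purified B. subtilis ClpP, 10 microg/mL final in Tris/HCl pH8 with KCl, BSA, glycerol and Tween-20, cleaved an Abz/nitrotyrosine-quenched decapeptide. Fluorescence (ex 320, em 430) was read at 0 and 20 min at room temperature. Delta was normalized to 5.8 microM ADEP and DMSO/no-enzyme controls.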
# * = called active by the depositor; ? = inconclusive; . = no result given; [ ] = another dose, or the depositor's remark. Unless noted, calls come from the whole dose curve; as a rule, active = well fitted curve in the direction sought with a large enough effect; inconclusive = small, poorly fitted or top-dose-only effect, or another doubt; inactive = no such curve, though single readings can be large; an effect the other way counts as inactive or inconclusive. Potency is the fitted concentration of half-maximal effect.
SMILES,TDP1 cell noCPT,TDP1 block,DT40 TDP1 CPT,ClpP mod
COc1ccc(NC(=O)C(C)n2nc(-c3ccc(C)c(C)c3)ccc2=O)cc1OC (stereo not drawn),16.4µM*,4.7%,23.1µM*,1.5%
COc1ccc(CN2CCN(CCc3ccccc3)C(CCO)C2)cc1Cn1cncn1 (stereo not drawn),-13.6%,3.0%,-15.4%,.
COc1ccccc1/C=C/C1(C(=O)NC2CCCC2)CC(=O)N1c1ccccc1 (stereo not drawn),7.31µM*,.,6.51µM*,2.8%
COc1ccc(C(=O)N2CCN(c3ccccn3)CC2)cc1[N+](=O)[O-],?,2.6%,-4.4%,.
Cc1cccc(CCNC(=O)c2nc(-c3ccc(Cl)cc3)n3c2CCCCC3)c1,9.2µM*,11.2%,10.3µM*,-19.1%
Cn1cc(S(=O)(=O)N2CCOCC2)cc1C(=O)Nc1ccc(Cl)c(C(F)(F)F)c1,23.1µM*,1.3%,?,-1.3%
CC1=CC(C)(C)N=C(Nc2nc(C)c3cc(C)cc(C)c3n2)N1,16.4µM*,2.7%,14.6µM*,7.0%
O=C(N=Nc1c(O)n(Cc2ccccc2)c2ccccc12)c1cc2ccccc2cc1O,14.6µM*,4.6%,?,-1.0%
Nn1c(SCc2cccc3ccccc23)nnc1-c1ccco1,?,3.9%,?,2.0%
CC(=O)Nc1cccc(NC(=O)C2CCN(C(=O)c3ccco3)CC2)c1,-5.2%,-0.3%,4.7%,.
O=C(Nc1ccc2oc(-c3cccnc3)nc2c1)c1ccc(-c2ccc(OC(F)(F)F)cc2)o1,20.6µM*,0.4%[12.3 µM],?,-11.9%
Cc1cc(C)n2nc3nc4c(cc3c2n1)CCCC4,?,1.0%,-19.9%,12.6µM*
Cc1ccc(S(=O)(=O)c2nnn3c2nc(N2CCN(c4ccccc4F)CC2)c2ccccc23)cc1C,1.4%,7.5%,-4.3%,-7.1%
Cc1nc2c(O)cccc2c(=O)[nH]1,-0.1%,9.5%,?,.
COc1ccc(OCCN2C(=O)c3cccc(N)c3C2=O)cc1,-14.9%,.,0.0%,.
Cc1cc(C(=O)OCC(=O)Nc2cc(S(=O)(=O)N3CCOCC3)ccc2Cl)c(C)o1,-23.6%,6.0%,-5.4%,-3.0%
Cc1cccc(N2CCN(C(=O)Nc3ccc(F)cc3)CC2C)c1 (stereo not drawn),?,2.5%,?,2.0%
COc1ccc(C(=O)N2CCC[C@@]3(CCN(Cc4ccc(C#N)cc4)C3)C2)cc1,?,.,-7.0%,.
O=C(c1ccc(S(=O)(=O)NCc2ccco2)cc1)N1CCN(Cc2ccc3c(c2)OCO3)CC1,16.4µM*,-1.2%,?,1.0%
O=C(CCCCCn1c(=S)[nH]c2cc3c(cc2c1=O)OCO3)N1CCN(c2ccccc2)CC1,-11.0%,-5.6%,?,0.0%
CCOC(=O)N1CCC(NC(=O)c2c(C)nn(-c3ccc(C)cc3)c2-n2cccc2)CC1,.,-2.8%,.,1.8%
Cc1c(NC(=S)NNC(=O)CCC(=O)O)c(=O)n(-c2ccccc2)n1C,19.1%,.,8.7%,0.9%
CCCCCCc1ccc(N2C[C@H](C)[C@@H](CC(=O)NCc3ccccc3)C2=O)cc1,?,.,?,1.9%
O=C(N/N=C/c1ccccc1O)c1cccc(C(F)(F)F)c1,3.26µM*,?,5.17µM*,4.5%
CC(C)CC(N)c1csc(NC(=O)c2cc(C(C)(C)C)nn2Cc2ccccc2)n1 (stereo not drawn),8.2µM*,.,7.31µM*,-2.8%
SMILES,TDP1 cell noCPT,TDP1 block,DT40 TDP1 CPT,ClpP mod
Cc1ccc(OCCNC(=O)C(C)SCC(=O)Nc2ccc(F)cc2)cc1 (stereo not drawn),0.3%,0.2%,-16.9%,-8.7%
Cc1ccc(CSCCNC(=O)CSCc2ccc([N+](=O)[O-])cc2)cc1,?,2.8%,-29.3%,-0.1%
COC(=O)NC(CC(C)=O)c1ccccc1 (stereo not drawn),.,4.8%[21 µM],.,.
CCOC(=O)N1CCN(Cc2nc3cc(NC(=O)C(C)C)ccc3n2C(C)C)CC1,2.59µM*,0.5%,5.17µM*,-16.6%
O=C(Nc1ccc(N2CCOCC2)cc1)c1cnccn1,-9.7%,6.0%,-9.9%,.
COc1ccc(CCNC(=O)CCc2c(C)nc3c(c(C)nn3-c3ccc(C)c(C)c3)c2C)cc1OC,16.4µM*,5.8%,20.6µM*,-10.5%
CC(Nc1nc(-c2ccc(F)cc2)cs1)c1nc2cc(C(F)(F)F)ccc2n1CCCO (stereo not drawn),16.4µM*,.,?,-2.2%
O=C(Nc1ccc(C(=O)N2CCCCC2)cc1)[C@H]1O[C@@H](n2ccc(=O)[nH]c2=O)[C@H](O)[C@@H]1O,3.7%,.,21.9%,-1.3%
O=S(=O)(c1ccc(SCCOc2ccc(Br)cc2)nc1)N1CCCC1,16.4µM*,-7.6%[56.1 µM],?,-4.5%
CC(=O)NCCNC(=O)C1(C)Cc2c(-c3ccc(NC(C)=O)cc3)ccnc2O1 (stereo not drawn),?,.,-1.3%,4.2%
Cn1c(/C=C/c2ccc([N+](=O)[O-])o2)nc2ccccc2c1=O,0.259µM*,-1.9%,0.259µM*,-3.0%
COc1ccc(C2c3ccc(OCc4ccccc4)cc3Oc3ncn(CCN4CCOCC4)c(=N)c32)cc1OC (stereo not drawn),.,4.9%,.,.
CC(C)n1cc(CN2CCC(C(=O)Nc3ccc(Oc4ccccc4F)cc3)CC2)cn1,?,8.2%,?,0.6%
COc1ccc(C(=O)Nc2ccccn2)cc1S(=O)(=O)N1CCOCC1,13.8%,0.8%,19.9%,0.7%
COc1cc(/C=N/NC(=O)c2cccc3ccccc23)cc(OC)c1OC,?,.,-7.1%,.
CC(=O)N1CCc2cc(S(=O)(=O)NCCCN3CCCCC3)ccc21,22.4%,0.7%,-1.8%,-0.6%
Cc1ccc(CN(CC2CCCO2)C(=O)CN2C(=O)C(C(C)C)Oc3ccccc32)o1 (stereo not drawn),?,6.0%,25.9µM*,0.5%
O=C1CC(N2CCC(O)(c3ccc(Cl)cc3)CC2)C(=O)N1Cc1ccc(N2CCCC2=O)cc1 (stereo not drawn),14.6µM*,1.1%,?,-2.9%
Cc1cccnc1NC(=O)NC(=O)c1ccc(C(C)(C)C)s1,16.4µM*,-1.9%,?,-19.6%
O=C(CN1C(=O)CCC1=O)c1ccc(-c2ccccc2)cc1,-25.0%,-2.8%,-10.1%,-7.1%
Cc1ccc(N2CC(C(=O)Nc3cccc(S(=O)(=O)N4CCOCC4)c3)CC2=O)cc1 (stereo not drawn),-21.7%,.,-14.4%,0.5%
N#Cc1ccc(C(=O)Nc2ccccc2-c2nc3ccccc3s2)c(F)c1,.,5.8%,.,-19.1%
Cc1cccc(N2CCN(C(=O)c3ccnn3C)CC2)c1C,-7.5%,0.3%,-13.6%,0.9%
Cc1nc(Cc2nnc(SCC(=O)N3c4ccccc4NC(=O)C3(C)C)o2)cs1,16.4µM*,.,-29.4%,-2.2%
